Compound activity from PubChem BioAssay.
This excerpt belongs to a sample that is enriched for hits.
KDM5B inh = KDM5B demethylase inhibition; Potency, µM (top dose mostly 57.7 µM), most hits filed as inhibitors; AID 1347165; Q9UGL1; KDM5B demethylase, FDH-coupled NADH fluorescence (FDH is formaldehyde dehydrogenase); hit rate 2.6% among 220,000; active means well fitted inhibition curve with a large enough effect; further: 0% is about no effect; nearly all actives have a fitted effect of over 70% in size
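KDM5BΔAP (200 nM final) in 50 mM HEPES pH 7.5, 0.01% Tween-20 was preincubated 10 min at RT with compound over a concentration range. Substrate mix (H3K4me3 12.5 µM, α-KG 25 µM, Fe²⁺, ascorbate, NAD⁺, FDH) was added, and NADH fluorescence change over 30 min gave dose-response curves.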
Numbers without * were called inactive; i = inactive. Potency means the concentration at half of the fitted maximal effect.

SMILES	KDM5B inh
COc1ccc(OCC(=O)N2CCC[C@H]2c2nc(-c3ccccc3)no2)cc1	i
Cc1cc(CNC(=O)C(C)Cn2nc(C)nc2C)c2[nH]c(-c3ccccc3)c(C)c2c1 (stereo not given)	i
Cc1ccc(Nc2ccc([N+](=O)[O-])c3cnccc23)cc1	i
Cc1nc(C2(C)CCN(C(=O)c3ccc(Cc4c(C)noc4C)o3)CC2)no1	i
CC(C)(C)C1C/C(=C/c2cccs2)c2nc3ccccc3c(C(=O)O)c2C1 (stereo not given)	i
COCc1nc2nc(-c3ccccc3)c(-c3cccnc3)cc2n1C	i
COc1ccccc1CCc1nc(-c2nnn3c2COC(c2ccc(C)cc2)C3)no1 (stereo not given)	i
CCCn1c(-c2ccc(OC(F)F)cc2)nc2c1c(=O)[nH]c(=O)n2Cc1ccccc1	i
CCOc1cc2cc(C(=O)c3ccccc3O)cnc2cc1OCC	i
COc1ccccc1NC(=O)N1CCc2c([nH]c3ccccc23)C1C(F)(F)F (stereo not given)	i
Cc1ccc(NC(=O)CCc2ccnc(N3CCCC3)c2)c(C)c1	32µM*
O=C(c1ccc(C(F)(F)F)cc1)N1CCC(N2CC3CC(C2)[C@H]2CCCC(=O)N2C3)CC1 (stereo not given in full)	i
COC(=O)COc1coc(CN2CCN(c3ccccc3)CC2)cc1=O	i
CCCOc1cc(OCCC)cc(C(=O)Nc2cccc(-c3nc4ncccc4o3)c2)c1	i
CN(C)C[C@@H]1CN(c2ccncn2)C[C@H]1NC(=O)COc1ccc(Cl)cc1	i
CCc1ccc(C(=O)NCc2ccc(C#N)cc2)o1	i
Cc1noc2c(N3CCOCC3)cc(-c3cccs3)nc12	i
O=C(c1cc2ccccc2[nH]1)N1CCCC(n2cc(-c3nc(-c4ccccc4)no3)nn2)C1 (stereo not given)	18µM*
C=CCN(Cc1ccc(OC)cc1)C(=O)Cc1nn(C)c(=O)c2ccccc12	i
c1cc(N2CCCCC2)ccc1-c1n[nH]c(C2CCOC2)n1 (stereo not given)	22µM*
CCc1nc2nccc(-c3cccc(OC)c3)n2n1	25µM*
CC(C)Cn1c(SCC(=O)NC(c2ccc(F)cc2)C(C)C)nc2ncccc2c1=O (stereo not given)	i
COc1ccccc1-c1cc2c(ccn2C)c(C(=O)NCC2CCN(C)C(=O)C2)n1 (stereo not given)	i
CCN(CC(=O)N1CCOCC1)S(=O)(=O)c1ccc(Cl)cc1	i
O=C(c1cccc(F)c1)N1CCC2(CC1)N=C(c1ccc(Cl)cc1)NO2	20µM*
SMILES	KDM5B inh
Cc1ccsc1C(=O)NCc1ccncc1	i
Cc1cc(CN2CCOc3c(O)cc(-c4ccccc4C)cc3C2)on1	i
Cc1cc(C(=O)OCC(=O)NC2CCCCCCC2)c2ccccc2n1	i
O=C(Nc1ccc2cn[nH]c2c1)c1ccc2c(c1)OCCN(c1ccccc1)C2	32µM*
O=C(Nc1ccccc1-c1nc(Cc2ccccc2)no1)c1cccnc1	i
Cc1cccc2nnc(N3CCN(C(=O)CCc4ccccc4)CC3)n12	25µM*
CCCCCn1nc(C(=O)N2CCCC(C(N)=O)C2)c2ccccc2c1=O (stereo not given)	i
COc1ccc(/C=C(/C(=O)O)c2cccs2)cc1	i
CSc1cccc(NC(=O)c2cc3c(N4CCCC4)nc(C)cn3n2)c1	i
COCC(C)NC(=O)c1cc(-c2ccccc2Cl)nc2ccccc12 (stereo not given)	i
Cc1ccc(S(=O)(=O)Nc2nc3ccc(C)cc3nc2Nc2ccc3c(c2)OCO3)cc1	i
CN1CCC2(C1)CN(CC1CC1)c1ccc(C(=O)NC3COC3)cc12 (stereo not given)	35µM*
COc1cc2[nH]c(C(=O)NCCCN(C)C)cc2c(OC)c1OC	i
O=C(NCCc1ccc(Cl)cc1)c1cc(-c2cnccc2Cl)c2cccn2n1	i
COc1cccc(-c2c(NC(=O)c3ccc([N+](=O)[O-])cc3)oc3ccccc3c2=O)c1	i
CCOc1cc(/C=C2/NC(=O)NC2=O)cc(Br)c1OCC	i
Fc1cc(F)cc(Cc2nc3nccc(-c4ccncc4)n3n2)c1	i
O=C(OCC1CCCO1)c1cccc(O)c1 (stereo not given)	i
COc1ccc(CCNC(=O)COc2ccc3ccc(=O)oc3c2)cc1	i
Cc1noc(C)c1CC(=O)N1CCCC(Cc2noc(-c3cccnc3)n2)C1 (stereo not given)	i
CCC/C=N/NC(=O)c1ccccc1C	i
Cc1ccc2ncc(C(=O)N3CCN(c4ccccc4F)CC3)c(=O)n2c1	i
CSc1ccc(/C=C/C(=O)c2ccc(Cl)c(Cl)c2Cl)cc1	i
COc1ncccc1-c1cc2c(nc1-c1ccccc1)nc(C(=O)NCCN(C)C)n2C	16µM*
COc1cccc(NC(=O)C(c2ccc(Cl)cc2)C(C)C)c1 (stereo not given)	i
SMILES	KDM5B inh
CCOC(=O)c1nn(-c2ccc(Cl)cc2)c(C)cc1=O	i
COCC(=O)N1CCN2C(=O)c3cc(-c4ccc(OC)cc4)ccc3NC(=O)[C@H]2C1	32µM*
COc1ccc(-c2cc(-c3cccnc3OC)cn3cncc23)cc1	35µM*
O=C(NC1(C(F)(F)F)C(=O)Nc2c1c(=O)[nH]c(=O)n2Cc1ccco1)c1ccccc1 (stereo not given)	i
CC(=O)c1c(C)[nH]c(-c2csc(NC3CCCC3)n2)c1C	i
Cc1ccc(CCC(=O)N(C)Cc2cccs2)cc1	i
COc1ccc(Cc2nnc3n2N(C(C)=O)C(c2ccc(C)cc2)=C(C(C)=O)S3)cc1	i
Cc1nnc2n1CCC(NC(=O)c1cnccn1)CC2 (stereo not given)	i
Cc1ccc(-c2cc3c(=O)n(CCNC(=O)Cc4cccs4)ccn3n2)cc1C	i
Cc1cccc(-c2noc(-c3ccc(Br)cc3)n2)c1	i
O=C(NC1CC(=O)N(c2cccc(F)c2)C1)C1CCCCC1 (stereo not given)	i
Cc1cccc(NC(=O)CC(C)c2ccccc2)c1 (stereo not given)	i
Cc1ccc(C(=O)NCc2ccncc2)c(C)c1	i
CC(=O)Nc1ccc(CN2C[C@@H](F)[C@@H](OCc3nc4ccccc4n3C)C2)cc1	32µM*
Cc1ccc(COc2ccc(CNC3CC3)cc2)cc1	i
CNC(=O)c1cccc(-c2cnc(NC(=O)c3ccncc3)c3c2CCO3)c1	i
COC(=O)CNC(=O)c1cc(-c2cccnc2)c2nncn2n1	100µM*
COc1cccc(-c2nc(-c3cc4ccccc4o3)cs2)c1OC	i
COc1ccc(CCN(C)Cc2nc(-c3ccccn3)no2)cc1OC	i
Cc1ccc(NC(=O)c2ccc3c(Cl)c4c(nc3c2)CCCC4)cc1F	i
COCCN1CC2(CCCN(C(=O)CNC(N)=O)C2)CCC1=O (stereo not given)	i
CO[C@@H]1COCC[C@H]1NC1CCN(c2ncc3ccc(F)cc3n2)CC1	28µM*
O=C(NC1CC1)c1cc(C2CC2)nc2c1c(C1CCCN1)nn2-c1ccccc1 (stereo not given)	i
COc1ccccc1SC(C)C(=O)NC1CCCC1 (stereo not given)	i
